Most compounds without a hit are left out; they make up all but 15% or so of the library.
VP16 counter = counter-screen for ROR gamma inhibitors: Gal4-VP16 reporter; Drosophila S2 Gal4-VP16 UAS-luciferase, luminescence, 20 h; hit rate 3.5% among 310,000; Potency, µM (series often up to 53.6 µM), without a hit: top-dose activity, negative = inhibition, hits mostly inhibitors; AID 2546;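 also: Gal4-VP16 expression switched on by copper sulfate through the metallothionein promoter; nearly all actives have a fitted effect of over 50% in size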
ELG1 repair inh = ELG1-dependent DNA repair inhibition; HEK293T ELG1-luciferase reporter, luminescence, 16 h; DNA damage induced by 5-fluorouridine; Potency, µM (titrated, usually from 46.1 µM), for inactives: at the top dose activity change, negative = inhibition, actives largely listed as inhibitors; AID 504467; hit rate 2.3% among 330,000; also: nearly all actives have a fitted effect of over 55% in size
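Cells (2,000 per well) received 5-fluorouridine plus test compound or DMSO and were incubated 16 hr at 37 °C, 5% CO2. Luciferase activity was read by luminescence 30 min after ONE-Glo addition; signal suppression marked inhibition of damage-induced ELG1 function.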
RORgamma inh = blocks mouse ROR gamma transcriptional activity | Drosophila S2 Gal4-RORgamma UAS-luciferase reporter, 20 h | Potency, µM (highest dose often 53.6 µM), for inactives: at the top dose activity change, negative = inhibition, most hits filed as inhibitors | hit rate 5.4% among 310,000 | AID 2551; also: nearly all actives have a fitted effect of over 60% in size
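Luciferase reporter read in Schneider cells carrying Gal4-RORγ (mouse) and UAS-Photinus luciferase; cells given compound 1 h before 700 uM copper sulfate induction, then incubated 20 h at ambient temperature.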
DT40 TDP1 no CPT = qHTS for Inhibitors of human tyrosyl-DNA phosphodiesterase 1 (TDP1): qHTS in cells in absence of CPT | AID 686978, 2013 | hit rate 15% among 420,000 | Potency, µM (doses to about 46.2 µM), inactives show top-dose activity change, negative = growth inhibition, usual class: inhibitors | DT40 Tdp1-/- hTDP1 cells, no CPT, ATP luminescence, 48 h; also: nearly all actives have a fitted effect of over 55% in size
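A cellular qHTS used chicken DT40 cells lacking endogenous Tdp1 but carrying stably transfected human TDP1. Compounds were applied without camptothecin, and cell growth kinetics were judged by ATP-dependent luminescence after ≥48 hr.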
12-LOX inh = blocks human arachidonate 12S-lipoxygenase | Potency, µM (doses to about 108 µM), for inactives: top-dose activity change, negative = inhibition, actives largely listed as inhibitors | P18054 | hit rate 1.1% among 580,000 | purified 12hLO, xylenol orange hydroperoxide absorbance
Target sequence (P18054 whole entry, looked up): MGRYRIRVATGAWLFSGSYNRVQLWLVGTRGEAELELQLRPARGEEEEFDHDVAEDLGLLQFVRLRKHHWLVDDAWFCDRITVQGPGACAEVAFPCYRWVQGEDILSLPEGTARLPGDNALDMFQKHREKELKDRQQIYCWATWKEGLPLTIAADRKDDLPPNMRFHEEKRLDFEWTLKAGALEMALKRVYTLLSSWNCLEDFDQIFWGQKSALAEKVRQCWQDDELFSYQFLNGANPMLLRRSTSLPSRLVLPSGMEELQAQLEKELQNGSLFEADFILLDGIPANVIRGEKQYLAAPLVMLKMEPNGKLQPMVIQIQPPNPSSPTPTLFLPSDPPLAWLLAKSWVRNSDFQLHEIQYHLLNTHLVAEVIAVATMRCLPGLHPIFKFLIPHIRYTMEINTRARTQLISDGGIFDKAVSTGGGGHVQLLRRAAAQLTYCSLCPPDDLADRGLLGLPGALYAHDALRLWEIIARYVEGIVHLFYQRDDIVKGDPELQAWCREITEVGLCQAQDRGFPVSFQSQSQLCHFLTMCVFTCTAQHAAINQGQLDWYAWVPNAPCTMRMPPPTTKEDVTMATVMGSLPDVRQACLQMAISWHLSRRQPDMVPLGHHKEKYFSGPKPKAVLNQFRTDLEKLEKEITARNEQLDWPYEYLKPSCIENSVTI
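Purified human 12hLO (150 nM final) in 25 mM Hepes, 0.01% Triton X-100, pH 7.0 was preincubated 15 min at room temperature with compound. Then 40 uM arachidonic acid was added, 30 min. Hydroperoxide was read by Fe-XO absorbance ratio 573/405 nm.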
DT40 TDP1 CPT = DT40-hTDP1 cell growth loss with CPT. chicken DT40 Tdp1-/-;hTDP1 cells + 20 nM CPT, ATP luminescence, 48 h. Potency, µM (series often up to 46.2 µM), for the others: at the highest dose activity change, negative = growth inhibition, hits mostly inhibitors. hit rate 12% among 420,000. AID 686979; also: nearly all actives have a fitted effect of over 55% in size
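Chicken DT40 Tdp1-/- cells stably complemented with human TDP1 were seeded at 400 cells/well in medium containing 20 nM camptothecin, exposed to pin-transferred compounds, and grown at 37 °C for at least 48 hr. Viability was read as ATP luminescence.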
Starred values were filed as active, the others as inactive; ? = inconclusive; · = not tested or not shown; ! = a repeat was not active; [ ] = another dose, or the depositor's remark. Calls follow the shape of the dose curve; as a rule, active = well fitted curve in the direction sought with a large enough effect; inconclusive = small, poorly fitted or top-dose-only effect, or another doubt; inactive = no such curve, though single readings can be large; an effect the other way counts as inactive or inconclusive. % is scaled to controls: 0 for no effect and ±100 for the full control effect; potency is read from the fitted curve at half-maximal effect.

SMILES	VP16 counter	ELG1 repair inh	RORgamma inh	DT40 TDP1 no CPT	12-LOX inh	DT40 TDP1 CPT
Cc1noc(C)c1[S+](=O)([O-])N(C)Cc1ccc(-c2ccccc2)cc1	·	·	·	·	19.3%	·
Cc1ccc(C)c(OCCn2cc(/C=C(/C#N)C(=O)NCC3CCCO3)c3ccccc32)c1 (configuration not stated)	-10.3%	14.6µM*	-3.0%[10 µM]	?	-21.9%	16.4µM*
CCn1ccc(C(=O)N2CCCC(c3ccccc3)(c3ccccc3)C2)cc1=O	·	·	·	·	4.6%	·
CN(CCCNc1ccccc1)c1nc(-c2ccncc2)nc2ccccc12	·	·	·	·	-3.2%	·
O=C(NC(NC(=S)N1CCOCC1)C(Cl)(Cl)Cl)c1ccc(Cl)cc1 (configuration not stated)	-1.3%	?	?	4.11µM*	-24.1%	3.66µM*
CC(=O)N(Cc1cc2ccc(C)c(C)c2n2nnnc12)C1CCCC1	2.4%	?	-7.4%[10 µM]	·	·	·
CCc1ccccc1NC(=O)Cn1c(=O)oc2ccccc21	·	·	·	0.461µM*	4.4%	2.31µM*
CCn1c(=O)c(-c2nc3ccccc3[nH]2)c(O)c2ccccc21	0.631µM*	-3.0%	0.159µM*	?	22.1%	-4.8%
C=CCn1c(SCC(=O)NC(=O)c2cccn2C)nc2ccccc2c1=O	-5.3%	3.5%	0.7%	-25.9%	-11.2%	-2.4%
COc1ccc(S(=O)(=O)c2cn(C)c3cc(N4CCCCCC4)c(F)cc3c2=O)cc1	·	·	·	14.6µM*	-6.4%	18.4µM*
C=CCn1c(O)c(C2=c3ccccc3=NC2=O)s/c1=N/c1nccs1	-6.6%	1.8%	-34.4%	?	5.2%	?
CC[C@H]1CN(C(=O)C2CC2)CC[C@H]1CC(=O)NC1CC1	·	·	·	·	16.3%[176 µM]	·
COc1cc(OC)c(NC(=O)CSCc2cc(=O)n3ccc(C)cc3n2)cc1Cl	·	·	·	·	10.2%	·
CC1(C)CNC(=O)c2nc(CCN3CCCc4ccccc43)[nH]c2C1	·	·	·	·	319.6%	·
C1CCC(NC(=NC2C3CC4CC(C3)CC2C4)N2CCOCC2)CC1 (configuration not stated)	·	·	·	22.7µM*	10.3%[176 µM]	28.6µM*!
COc1cc(C=C2CCCC(=Cc3ccc(OCC4CO4)c(OC)c3)C2=O)ccc1OCC1CO1 (configuration not stated)	·	·	·	3.66µM*	-29.8%	5.8µM*
COC(=O)CCNC(=O)NC(CCC(C)C)c1c(-n2cccc2)sc2c1CCN(C)C2 (configuration not stated)	·	·	·	?	3.3%	?
O=C(C1=C[C@H](C2CC2)C[C@H](OCCCCO)O1)N1CCN(Cc2ccc3c(c2)OCO3)CC1	7.8%	-15.4%	17.4%	-26.7%	?	?
O=C(Nc1ccc(Br)cc1)c1ccc(F)c(S(=O)(=O)NC2CCCCCC2)c1	·	·	·	1.64µM*	3.8%	2.91µM*
N=C(N)SCc1cn(-c2ccccc2)nc1-c1ccc(Br)cc1	?	5.9%	11.2µM*	7.31µM*	?	9.2µM*
O=[N+]([O-])c1ccc(-c2nc(Cl)c3c(n2)CCCC3)o1	·	·	·	16.4µM*	0.0%	9.2µM*
CC(=O)c1c(C(C)=O)c(C)n(-c2cccc([N+](=O)[O-])c2)c1C	-2.3%	4.4%	-14.1%	0.2%	0.6%	-0.3%
CNc1ccc(C)cc1C(=O)NC(C(=O)O)c1c(C)n[nH]c1C (configuration not stated)	·	·	·	·	20.7%	·
COc1cc(OC)c2c(=O)c(O)c(-c3ccc(OC)c(OC)c3)oc2c1	?	·	2.82µM*	?	·	?
Cc1ccccc1NC(=O)NCC1CCN(c2ccc(S(=O)(=O)N3CCOCC3)cc2)CC1	3.1%	-11.7%	13.2%	20.6µM*	0.7%	23.1µM*

High-throughput results (PubChem BioAssay)
